Calls of active or inactive are those of the source. Unless noted, the rule behind the calls is not given here.
Tests used:
[1] = sensitizers of A549 cells to miR-34 induction, primary screen, imaging, A549 dox-inducible miR-34, nuclei and caspase counts (AID 1347080;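 active = compounds whose cell count with miR-34 switched on is under 0.7 times the count with it off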); conditions: A549 miR-34 inducible, Hoechst nuclei count, 48 h
[2] = phospholipid biosynthesis inhibitors in animal cells, primary screen, cell-based, LOPAC library, screen 4 (AID 1347384); conditions: phospholipid biosynthesis inhibition screen, at 10 µM
[3] = viability rescue of complex I mutant cybrids, primary screen, cell-based, galactose medium, ATP luminescence (AID 1645843;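 active = z-score of at least 1.8 in each of two replicates, scored against plate mean and spread of sample wells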;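 note: positive z means more ATP and so rescue of galactose-driven cybrid death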); conditions: complex I mutant cybrid cells, 72 h, stronger effect = higher value
[4] = hESC survival regulators, cell-based (AID 493140); conditions: human embryonic stem cell survival screen; stronger effect = higher value;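 note: cells exposed to compounds for four days before counting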
[5] = inhibitors of Cryptococcus chitosan production, flow cytometry, Cibacron Brilliant Red staining (AID 1347148); conditions: Cryptococcus neoformans chitosan, stronger effect = lower value; at 10 µM unless noted;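 note: compound exposure lasted three days at 37 degrees C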
[6] = modifiers of HSF1 nuclear foci, imaging, Selleck Cancer Library (AID 1347162; in the data active = plate-normalised HSF1 focus index below about 0.46); conditions: human cells, at 10 µM; SSMD: measured here: HSF1 foci SSMD mean; cell count: measured here: cell number; plate-normalised HSF1 focus index: stronger effect = lower value
[7] = liver-stage malaria parasite growth inhibition, primary screen, cell-based, HepG2, luciferase luminescence, HepG2 viability (AID 624349; in the data active = parasite load remaining mostly below about 12%, no sharp cut-off; inactive = mostly above about 10%;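 note: 100% = mean of DMSO negative control wells on the same plate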); conditions: P. berghei liver stage in HepG2, luciferase luminescence, concentration not given here; parasite load remaining: stronger effect = lower value; viability: measured here: HepG2 viability without parasites
[8] = survival rescue of mitochondrial mutant cells in low glucose, primary screen, MELAS cybrids, Rieske KO mouse fibroblasts, CellTiter-Glo (AID 1508586;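 active = mean z-score across replicates of 1.96 or higher in either the MELAS or the Rieske mutant cell line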;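 note: z relative to plate mean and SD of compound and empty wells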)
[9] = system: Hepatitis C virus NS3 helicase; assay: HCV NS3 helicase inhibitors, primary screen, biochemical, fluorescence polarization, LOPAC1280 library (AID 687035; in the data active = inhibition above about 37%); conditions: Purified HCV NS3 helicase, Cy5-dT15 ssDNA binding fluorescence polarization; stronger effect = higher value; concentration not given here
[10] = Cy5 fluorescence quenching or enhancement artefacts, artefact control for HCV NS3 helicase inhibitor project, biochemical, LOPAC1280 (AID 687037); conditions: Cy5-DNA-NS3h complex fluorescence interference counterscreen
[11] = molecular target: NAD(+) hydrolase SARM1 (Homo sapiens) (UniProt Q6SZW1); assay: SARM1 TIR NADase inhibitors, cell lysate, NAD-Glo luminescence (AID 1508614;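 active = compound whose remaining NAD level is above about 45 nM, limit read from the data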;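 note: higher remaining NAD means stronger inhibition of SARM1 NADase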); conditions: SAM-TIR HEK293T lysate NADase, at 1 µM, stronger effect = higher value
NAD(+) hydrolase SARM1 (Homo sapiens), sequence (Q6SZW1 whole entry, looked up): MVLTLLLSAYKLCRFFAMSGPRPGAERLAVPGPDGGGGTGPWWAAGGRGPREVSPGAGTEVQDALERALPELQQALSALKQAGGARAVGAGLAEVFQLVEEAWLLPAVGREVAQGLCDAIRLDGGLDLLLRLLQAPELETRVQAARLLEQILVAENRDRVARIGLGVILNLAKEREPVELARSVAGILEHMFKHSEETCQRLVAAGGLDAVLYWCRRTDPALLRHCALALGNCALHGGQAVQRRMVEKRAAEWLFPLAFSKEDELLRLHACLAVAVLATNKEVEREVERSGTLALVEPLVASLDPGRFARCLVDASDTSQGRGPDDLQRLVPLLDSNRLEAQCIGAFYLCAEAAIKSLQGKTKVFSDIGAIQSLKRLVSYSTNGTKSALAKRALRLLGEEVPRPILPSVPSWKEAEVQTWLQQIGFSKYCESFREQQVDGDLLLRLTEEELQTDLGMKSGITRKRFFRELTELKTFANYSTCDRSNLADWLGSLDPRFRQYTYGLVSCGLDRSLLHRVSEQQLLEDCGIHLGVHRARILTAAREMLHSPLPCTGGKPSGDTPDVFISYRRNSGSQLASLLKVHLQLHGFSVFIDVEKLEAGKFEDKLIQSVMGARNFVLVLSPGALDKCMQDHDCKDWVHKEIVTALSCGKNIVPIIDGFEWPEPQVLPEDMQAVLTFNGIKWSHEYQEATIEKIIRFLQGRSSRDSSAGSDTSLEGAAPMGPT

[12] = circadian clock period modulators, cell-based, LOPAC library, luminescence reporter (AID 2774); conditions: circadian reporter cells, at 7 µM, actives lie on both sides;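 note: values are relative to mean of DMSO wells on each plate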
[13] = molecular target: Mitogen-activated protein kinase 7 (Homo sapiens) (UniProt Q13164); assay: ERK5 transactivation activators in reporter cells, primary screen, cell-based, HTS (AID 1508626;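 active = luciferase signal above three times the same-plate solvent-only control wells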;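 note: luciferase driven by Gal4-ERK5 fusion binding five Gal4 sites before minimal TATA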); conditions: HeLa Gal4-ERK5 transactivation, 18 h, at 5 µM, stronger effect = higher value
Mitogen-activated protein kinase 7 (Homo sapiens), sequence (Q13164 whole entry, looked up, the tested form may be a part): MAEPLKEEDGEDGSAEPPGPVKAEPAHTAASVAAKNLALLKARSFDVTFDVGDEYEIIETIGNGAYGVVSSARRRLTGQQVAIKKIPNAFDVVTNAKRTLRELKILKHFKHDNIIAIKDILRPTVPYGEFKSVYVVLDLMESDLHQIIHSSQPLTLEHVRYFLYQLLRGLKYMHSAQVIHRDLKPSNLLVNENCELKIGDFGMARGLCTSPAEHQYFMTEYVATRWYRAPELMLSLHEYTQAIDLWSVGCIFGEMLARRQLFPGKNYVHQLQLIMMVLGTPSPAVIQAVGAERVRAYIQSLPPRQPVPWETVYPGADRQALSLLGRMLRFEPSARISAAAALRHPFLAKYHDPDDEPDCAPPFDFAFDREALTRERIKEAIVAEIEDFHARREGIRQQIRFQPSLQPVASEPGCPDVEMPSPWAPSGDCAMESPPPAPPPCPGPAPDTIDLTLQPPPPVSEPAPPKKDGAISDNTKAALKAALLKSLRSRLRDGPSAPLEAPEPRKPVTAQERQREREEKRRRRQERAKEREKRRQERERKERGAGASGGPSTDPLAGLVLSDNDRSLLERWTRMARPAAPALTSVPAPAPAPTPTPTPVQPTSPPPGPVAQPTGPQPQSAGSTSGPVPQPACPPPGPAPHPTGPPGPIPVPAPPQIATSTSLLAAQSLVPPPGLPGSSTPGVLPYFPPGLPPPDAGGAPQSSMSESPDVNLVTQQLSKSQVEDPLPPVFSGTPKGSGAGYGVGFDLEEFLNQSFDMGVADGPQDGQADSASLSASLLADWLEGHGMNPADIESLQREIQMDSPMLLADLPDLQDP

[14] = stronger effect = lower value, cell number ratio, induced over uninduced
[15] = measured here: relative caspase fold change +Dox/-Dox
[16] = measured here: total cells with miR-34 induction, stronger effect = lower value
[17] = measured here: total cells without miR-34 induction
[18] = MELAS cybrid survival, CellTiter-Glo 48 h, stronger effect = higher value
[19] = Rieske KO mouse fibroblast survival, CellTiter-Glo 72 h

## COc1ccc(/C=C/c2nc(NCCCN(C)C)c3ccccc3n2)cc1
[1]; [14]
  fold change: 1.02 (inactive)
[1]; [15]
  fold change: 1.21
[1]; [16]
  cell count: 1330
[1]; [17]
  cell count: 1300
[2]
  outcome: inactive
[3]
  z-score: -1.21 (inactive)

## CCCCCCCCCC(=O)N[C@H](CN1CCOCC1)[C@H](O)c1ccccc1
[4]
  survival: 80.8 (inactive)
[1]; [14]
  fold change: 0.988 (inactive)
[1]; [15]
  fold change: 1.18
[1]; [16]
  cell count: 5550
[1]; [17]
  cell count: 5620
[5]
  fold fluorescence: 3.25 (active)

## CCCCC/C=C\C\C=C/C=C/C=C/[C@@H](SCC(NC(C)=O)C(=O)O)[C@@H](O)CCCC(=O)O (some centres undefined)
[4]
  survival: 136 (inactive)
[1]; [14]
  fold change: 0.952 (inactive)
[1]; [15]
  fold change: 1.06
[1]; [16]
  cell count: 5780
[1]; [17]
  cell count: 6080
[5]
  fold fluorescence: 4.05 [at 1 µM] (inactive)

## N#C/C(=C\c1cc(Cl)cc(Cl)c1)c1cccnc1
[4]
  survival: 87.3 (inactive)
[1]; [14]
  fold change: 1.04 (inactive)
[1]; [15]
  fold change: 0.973
[1]; [16]
  cell count: 1950
[1]; [17]
  cell count: 1890
[5]
  fold fluorescence: 4 [at 181.7 µM] (inactive)

## CCCCC/C=C\C/C=C\C/C=C\C/C=C\CCCC(=O)O[C@@H](CO)COC(=O)CCCCCCCCCCCCCCCCC
[4]
  survival: 92.4 (inactive)
[1]; [14]
  fold change: 0.967 (inactive)
[1]; [15]
  fold change: 1.14
[1]; [16]
  cell count: 5940
[1]; [17]
  cell count: 6140
[5]
  fold fluorescence: 5.53 (inactive)

## CCCC(=O)O
[1]; [14]
  fold change: 0.924 (inactive)
[1]; [15]
  fold change: 0.39
[1]; [16]
  cell count: 4770
[1]; [17]
  cell count: 5160
[6]
  SSMD: 1.8
  cell count: 7190
  plate-normalised HSF1 focus index: 1.11 (inactive)

## O=c1[nH]cnc2c1CN=N2
[7]
  parasite load remaining: 22.2% (inactive)
  viability: 60.5%
[1]; [14]
  fold change: 0.891 (inactive)
[1]; [15]
  fold change: 1.16
[1]; [16]
  cell count: 9860
[1]; [17]
  cell count: 11100
[2]
  outcome: inactive
[8]; [18]
  z-score: 0.591 (inactive)
[8]; [19]
  z-score: 0.624
[3]
  z-score: 0.315 (inactive)

## CCOC(=O)[C@H](CCc1ccccc1)N[C@@H](C)C(=O)N1[C@H](C(=O)O)C[C@H]2CCCC[C@@H]21
[9]
  inhibition: -4% (inactive)
[10]
  fluorescence ratio (interference): 1 (inactive)
[1]; [14]
  fold change: 1.13 (inactive)
[1]; [15]
  fold change: 0.831
[1]; [16]
  cell count: 11100
[1]; [17]
  cell count: 9850
[2]
  outcome: inactive
[11]
  remaining NAD: 10 nM (inactive)
[3]
  z-score: 0.51 (inactive)

## Cc1oc(S(=O)(=O)N2CCCCC2)cc1NC(=O)Nc1ccccc1
[1]; [14]
  fold change: 0.9 (inactive)
[1]; [15]
  fold change: 1.24
[1]; [16]
  cell count: 5590
[1]; [17]
  cell count: 6210
[6]
  SSMD: 2.84
  cell count: 6950
  plate-normalised HSF1 focus index: 1.17 (inactive)

## CO/N=C(\C(=O)N[C@@H]1C(=O)N2C(C(=O)O)=C(COC(C)=O)CS[C@H]12)c1csc(N)n1
[7]
  parasite load remaining: 16.7% (inactive)
  viability: 71.5%
[1]; [14]
  fold change: 0.894 (inactive)
[1]; [15]
  fold change: 1.17
[1]; [16]
  cell count: 9420
[1]; [17]
  cell count: 10500
[2]
  outcome: inactive
[8]; [18]
  z-score: 0.329 (inactive)
[8]; [19]
  z-score: 0.781
[3]
  z-score: -0.18 (inactive)

## O=C1Nc2ccc(I)cc2C1=Cc1cc(Br)c(O)c(Br)c1
[9]
  inhibition: -1% (inactive)
[10]
  fluorescence ratio (interference): 1 (inactive)
[1]; [14]
  fold change: 1.04 (inactive)
[1]; [15]
  fold change: 0.568
[1]; [16]
  cell count: 7930
[1]; [17]
  cell count: 7600
[2]
  outcome: inactive
[8]; [18]
  z-score: -0.141 (inactive)
[8]; [19]
  z-score: -0.283

## CCCCCC(=O)/C=C/C=C\CCCCCCCC(=O)O
[4]
  survival: 99.8 (inactive)
[1]; [14]
  fold change: 0.995 (inactive)
[1]; [15]
  fold change: 1.29
[1]; [16]
  cell count: 5630
[1]; [17]
  cell count: 5650
[5]
  fold fluorescence: 4.25 [at 1 µM] (inactive)

## N[C@@H]1CCCC[C@H]1N.O=C(O)C(=O)O.[Pt]
[7]
  parasite load remaining: 182% (inactive)
  viability: 134%
[1]; [14]
  fold change: 0.972 (inactive)
[1]; [15]
  fold change: 1.18
[1]; [16]
  cell count: 4570
[1]; [17]
  cell count: 4710
[6]
  SSMD: 1.36
  cell count: 7520
  plate-normalised HSF1 focus index: 1.09 (inactive)
[8]; [18]
  z-score: 0.335 (inactive)
[8]; [19]
  z-score: -0.474
[3]
  z-score: 1.01 (inactive)

## C[C@@H](NCCc1ccc(O)cc1)[C@@H](O)c1ccc(O)cc1
[12]
  period change: 0.07 h (inactive)
[9]
  inhibition: 0% (inactive)
[10]
  fluorescence ratio (interference): 0.9 (inactive)
[1]; [14]
  fold change: 0.982 (inactive)
[1]; [15]
  fold change: 1.22
[1]; [16]
  cell count: 10600
[1]; [17]
  cell count: 10800
[2]
  outcome: inactive
[11]
  remaining NAD: 10 nM (inactive)
[3]
  z-score: 0.51 (inactive)

## O=C(CCc1ccncc1)NNC(=O)N1Cc2ccccc2Oc2ccc(Cl)cc21
[1]; [14]
  fold change: 1.04 (inactive)
[1]; [15]
  fold change: 1.18
[1]; [16]
  cell count: 8820
[1]; [17]
  cell count: 8460
[2]
  outcome: inactive
[3]
  z-score: -0.355 (inactive)

## CC[C@H]1OC(=O)[C@H](C)C(O[C@H]2C[C@@](C)(OC)[C@@H](O)[C@H](C)O2)[C@H](C)[C@@H](OC2O[C@H](C)C[C@H](N(C)C)[C@H]2O)[C@](C)(O)C[C@@H](C)CN(C)[C@H](C)[C@@H](O)[C@]1(C)O (some centres undefined)
[1]; [14]
  fold change: 1.06 (inactive)
[1]; [15]
  fold change: 1.99
[1]; [16]
  cell count: 10100
[1]; [17]
  cell count: 9500
[2]
  outcome: inactive
[3]
  z-score: -0.895 (inactive)

## CCCCS(=N)(=O)CC[C@H](N)C(=O)O (some centres undefined)
[12]
  period change: -0.045 h (inactive)
[9]
  inhibition: -2% (inactive)
[10]
  fluorescence ratio (interference): 1 (inactive)
[1]; [14]
  fold change: 0.972 (inactive)
[1]; [15]
  fold change: 2.07
[1]; [16]
  cell count: 9810
[1]; [17]
  cell count: 10100
[2]
  outcome: inactive
[13]
  luciferase signal: 48 AU (inactive)
[3]
  z-score: -0.84 (inactive)

## S=c1[nH]c(-c2ccccc2)cn1-c1ccccc1
[1]; [14]
  fold change: 0.982 (inactive)
[1]; [15]
  fold change: 1.24
[1]; [16]
  cell count: 9110
[1]; [17]
  cell count: 9280
[2]
  outcome: inactive
[3]
  z-score: -0.15 (inactive)

## CC(C)(NS(=O)(=O)c1ccc(Oc2ccc(F)cc2)cc1)C(=O)NO
[1]; [14]
  fold change: 1.15 (inactive)
[1]; [15]
  fold change: 0.625
[1]; [16]
  cell count: 7840
[1]; [17]
  cell count: 6810
[2]
  outcome: inactive
[3]
  z-score: -1.27 (inactive)

Source: PubChem BioAssay
